Bioassay records: PubChem, National Center for Advancing Translational Sciences (NCATS)
Hits are enriched below; roughly 8.1% of the tested compounds scored in any of these assays.
KB-V1 MDR tox = KB-V1 MDR subline cytotoxicity. Potency, µM (doses to about 46.1 µM), most hits filed as cytotoxic. AID 1347076. 400,000 tested, 3.4% active. KB-V1 MDR cells viability, CellTiter-Glo, 72 h; note: nearly all actives have a fitted effect of over 60% in size
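KB-V1, DMEM (no phenol red) + 10% FBS; cpd pin-transferred, titration series; 72 h, 37 degrees C; CellTiter-Glo, luminescence. Data normalized, curve-fit.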
SW480 rereplic = inducers of DNA re-replication in SW480 colon cancer cells | SW480 DNA re-replication, Hoechst DNA content imaging, 48 h | Potency, µM (titrated, usually from 46.1 µM), hits mostly activators | 340,000 tested, 1.8% active | AID 624297; note: nearly all actives have a fitted effect of over 55% in size
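Image-based read-out: total Hoechst fluorescence of nuclei (405 nm excitation, 500-530 nm emission), with hits raising the fraction of high-intensity nuclei. SW480 colon cells incubated 48 hr with compounds at 37 C.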
MCF10A rerep = induces DNA re-replication in MCF 10a normal breast cells; MCF 10A DNA re-replication, Hoechst nuclear intensity, 48 h; Potency, µM (doses to about 46.1 µM), actives largely listed as activators; 350,000 tested, 2.9% active; note: nearly all actives have a fitted effect of over 50% in size
KB-3-1 cytotox = KB-3-1 parental cell cytotoxicity | KB-3-1 viability, CellTiter-Glo ATP luminescence, 72 h | 400,000 tested, 1.4% active | Potency, µM (doses to about 46.1 µM), usual class: cytotoxic; note: nearly all actives have a fitted effect of over 60% in size
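Viability of parental KB-3-1 cells, measured by CellTiter-Glo luminescence, followed a 72 h incubation at 37 °C with pinned compounds in phenol-red-free DMEM containing 10% FBS.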
ELG1 repair inh = inhibitors of ELG1-dependent DNA repair in HEK293T cells; HEK293T ELG1-luciferase reporter, luminescence, 16 h; DNA damage induced by 5-fluorouridine; Potency, µM (top dose mostly 46.1 µM), usual class: inhibitors; 330,000 tested, 2.3% active; note: nearly all actives have a fitted effect of over 55% in size
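Quantitative HTS, concentration-response format. 2,000 cells/well co-treated with 5-fluorouridine and compound, 16 hr in 5% CO2 at 37 °C; ONE-Glo luminescence read after 30 min.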
Hits are given with their value; . = inactive; ? = inconclusive; / = no result given; ! = a repeat was not active. Calls come from the whole dose curve; as a rule, active = well fitted curve in the direction sought with a large enough effect; inconclusive = small, poorly fitted or top-dose-only effect, or another doubt; inactive = no such curve, though single readings can be large; an effect the other way counts as inactive or inconclusive.

SMILES	KB-V1 MDR tox	SW480 rereplic	MCF10A rerep	KB-3-1 cytotox	ELG1 repair inh
O=C(N/N=C/c1ccc([N+](=O)[O-])o1)c1cc(-c2ccncc2)nc2ccccc12	?	?	5.01µM	?	?
CC(C)CNC(=O)c1cc(-c2ccc3c(c2)OCO3)on1	.	.	?	.	?
O=C(COc1cc2oc(=O)c3c(c2cc1Cl)CCC3)NCCCn1ccnc1	.	.	23.1µM	.	.
O=C(CSc1nnc2scc(-c3ccccc3)n12)Nc1ccc(Cl)cc1	.	/	/	.	/
Cc1ccc(C)c(NC(=S)/C(=C(\[O-])c2ccc(Cl)s2)[n+]2ccccc2)c1	.	.	0.65µM	.	.
O=C(c1cccnc1)N1CCN(Cc2ccc3ccccc3c2)CC1	?	.	18µM	?	.
Cc1ccc(NS(=O)(=O)c2cccc(C(=O)N3CCN(c4ncccn4)CC3)c2)cc1	8.2µM	.	?	.	?
Cc1cc(C)n(C2CCCCC2OC(=O)CCc2ccccc2)n1 (stereo not drawn)	.	.	.	.	.
COc1ccc(-c2cc(=O)oc3cc(OC(C)C(=O)NCc4ccccn4)ccc23)cc1 (stereo not drawn)	.	.	.	.	?
CCOc1c(O)ccc(/C=C2\SC(=S)NC2=O)c1[N+](=O)[O-]	.	.	26µM	.	.
COc1cc(/C=C2/SC(=NCc3ccccc3)N(Cc3ccccc3)C2=O)ccc1O	?	.	5.8µM	.	.
CCCCOc1ccc(C(=O)CCN2CCCCC2)cc1	.	10µM!	16µM	.	.
CCOC(=O)[C@@H]1[C@H]2COc3ccccc3[C@@H]2N2C(=O)N(c3ccc(Br)cc3)C(=O)[C@]12C	.	23.1µM	.	.	.
COc1ccc(NC(=O)c2oc3ccc(S(=O)(=O)N4CCC5(CC4)OCCO5)cc3c2C)cc1	?	.	?	?	5.8µM
COc1ccc(-c2nnn(CC(=O)N(Cc3cccs3)C(C)C(=O)NC3CCCC3)n2)cc1OC (stereo not drawn)	2.1µM	.	.	.	?
C(#CCN1CCCC1)CC(c1ccccc1)c1ccccc1	?	.	13µM	.	.
CC(C)CC(=O)NC(c1cccs1)c1ccc2cccnc2c1O (stereo not drawn)	.	0.82µM	?	?	.
O=C(CSc1nnnn1-c1ccc2c(c1)OCCO2)Nc1nc2c(s1)CCCC2	16µM	.	.	.	21µM
OC(CCCC(O)c1ccccc1)c1ccccc1 (stereo not drawn)	.	.	.	.	/
COC(=O)COc1ccc(S(=O)(=O)NCc2ccco2)cc1	.	.	.	.	.
c1ccc2c(c1)nc(NCCN1CCOCC1)c1nncn12	.	.	.	.	?
N#Cc1ccccc1Sc1ccccc1C(=O)OCC(N)=O	.	?	.	.	.
c1ccc(-c2c[n+]3c(n2-c2ccccc2)SCC3)cc1	?	.	.	3.3µM	?
COc1ccc(C(=O)N(Cc2cccs2)C2CCS(=O)(=O)C2)cc1 (stereo not drawn)	.	.	.	.	.
c1ccc(-n2cnc3ccccc32)cc1	?	.	.	.	?
SMILES	KB-V1 MDR tox	SW480 rereplic	MCF10A rerep	KB-3-1 cytotox	ELG1 repair inh
CN(C)c1cccc(N(C)C)c1CNC(=O)NC(=O)c1c(F)cccc1F	?	.	.	.	.
COc1ccc(CCNC(=O)Cn2nc(C)c3c(C)n(-c4ccccc4)nc3c2=O)c(OC)c1	.	.	.	.	.
COc1ccc(CNc2ccc(C)c(C)c2)cc1	.	.	.	.	?
COCCn1c(C)cc(C(=O)COc2ncnc3ccc(Br)cc23)c1C	.	.	.	?	?
C#CCNC(=O)C1=C[C@H](c2csc3ccccc23)C[C@H](OCc2ccc(CO)cc2)O1	.	?	2.06µM	.	?
CCN1CCN(C(=O)c2c(-c3ccccc3)noc2C)CC1	.	.	.	.	.
Clc1cccc(CSc2nnc(-c3c[nH]c4ccccc34)o2)c1	?	.	11.2µM	.	.
COc1ccc(OC)c(C(=O)c2ccc(C(=O)Nc3ccccc3)cc2)c1	23µM	.	.	.	.
CCC(=O)NC(=S)Nc1ccc(NC(=O)c2ccco2)c(OC)c1	.	.	.	.	.
Cc1ccc(CSC2=Nc3ccccc3C3=NC(CCC(=O)NCc4cccs4)C(=O)N23)c(C)c1 (stereo not drawn)	.	/	/	.	/
O=C1c2ccccc2C(=O)N1CCCCNc1ccccc1	.	.	.	.	/
Cc1ccc(C(=O)CSc2nsc(C)c2C#N)cc1	.	.	.	.	?
COC(=O)Cn1c(=NC(=O)C(C)C)sc2c(C)cc(C)cc21	.	.	.	.	.
CCCC1(c2ccccc2)NC(=O)N(CC(=O)c2[nH]c(C)c(C(=O)OCC)c2C)C1=O (stereo not drawn)	23.1µM	.	.	?	18.4µM
CCC(=O)N(Cc1ccc(C)cc1)Cc1cc2cc3c(cc2[nH]c1=O)OCO3	11.6µM	.	.	.	.
CC(C)(C)NC(=O)C(c1ccc(-c2ccccc2)cc1)n1c(=O)c(-c2cc3ccccc3[nH]2)nc2ccccc21 (stereo not drawn)	.	/	/	?	/
COc1ccc(CCNC(=O)c2cc3c(=O)n4ccccc4nc3n(CCCN3CCOCC3)c2=N)cc1	.	8.2µM	?	.	.
C[C@H]1CN=C(N(C)C)N1CCC1CCCCC1	.	.	.	.	.
O=C(Cn1cc(COc2cccc([N+](=O)[O-])c2)nn1)c1ccc(O)cc1	.	.	.	.	/
C=CCNC(=O)c1oc2ccc(S(=O)(=O)N3CCC4(CC3)OCCO4)cc2c1C	.	.	.	.	?
CCOc1cc(/C=N/Nc2nc(N3CCCC3)nc(N3CCCC3)n2)ccc1O	?	.	.	.	12µM
CC(/C=N/NC(=O)c1cccnc1)=C\c1ccccc1	.	.	.	.	?
O=C(c1ccco1)N1CCN(C(=O)c2sccc2-c2ccccc2)CC1	12µM	.	.	.	.
CN(C)CC1CC/C(=C\c2ccc(O)cc2)C1=O (stereo not drawn)	?	10.3µM	3.26µM	?	/
Cc1nc(Oc2ccc(Cl)cc2)c2oc3ccccc3c2n1	?	.	.	.	.
COc1cc(NC(=O)CNC(=O)Cn2c(C)cc3ccccc3c2=O)cc(OC)c1OC	.	.	.	.	.
CNS(=O)(=O)c1cccc(C(=O)OCC(=O)c2cc(C)n(CC3CCCO3)c2C)c1 (stereo not drawn)	?	.	.	.	?
CCN(CC(=O)Nc1cc(S(=O)(=O)N2CCOCC2)ccc1Cl)Cc1ccccc1	.	.	?	.	18µM
CCCNc1nc(Nc2ccc(C)cc2)nc(N2CCCC2)n1	4.1µM	.	?	?	?
CCOC(=O)C[C@H]1c2ccc(C(F)(F)F)cc2S(=O)(=O)N1Cc1ccccc1	?	.	.	.	/
